We go through 40 compounds from PubChem BioAssay (EPA / NIEHS).

“And” between values parts separate entries of the source, which are not always exact repeats. Equal entries are not always repeated. The source made the active and inactive calls. Rule for the calls: active = hit-call score of the fitted dose curve at least 0.9, where 1 is the maximum; inactive = score below 0.9.

Read-out in this assay: Interferon-gamma inducible Protein 10 (IP10), CXCL10 (gene 3627)
The assay can be described thus: BSK_KF3CT_IP10: BioMAP Diversity Plus: KF3CT Assay for Interferon-gamma inducible Protein 10 (IP10) Biomarker Activity (AID 2283068). As to conditions: primary human keratinocytes with fibroblasts; actives raise or lower the signal. As to the method: BSK_KF3CT is a cell-based, multiplexed-readout assay that uses keratinocytes and foreskin fibroblasts, a human skin primary cell co-culture, with measurements taken at 24 hours after chemical dosing in a 96-well plate.BSK_KF3CT_IP10 is an assay component measured in the BSK_KF3CT assay. It measures IP-10 antibody related to regulation of gene expression using ELISA technology.Data from the assay component BSK_KF3CT_IP10 was analyzed into 1 assay endpoint. This assay endpoint, BSK_KF3CT_IP10, was analyzed with bidirectional fitting relative to DMSO as the negative control and baseline of activity. Using a type of binding reporter, gain or loss-of-signal activity can be used to understand changes in the signaling as they relate to the gene CXCL10. Furthermore, this assay endpoint can be referred to as a primary readout, because this assay has produced multiple assay endpoints where this one serves a signaling function. To generalize the intended target to other relatable targets, this assay endpoint is annotated to the cytokine intended target family, where the subfamily is chemotactic factor.
The levels of cell surface (or secreted, indicated by the prefix "s") biomarker endpoints were measured by ELISA. Overt cytotoxicity to cells in confluent adherent cultures (all systems other than the BT system) was assessed by measuring total protein levels using sulforhodamine B (SRB) staining in parallel cultures at the time of biomarker measurements, indicated as SRB endpoints. For proliferation assays for adherent cell types, individual cell types are cultured at sub-confluence and relative cell numbers quantified by SRB staining at time points optimized for each system (48 h: 3C and CASM3C systems; 72 h: BT and HDF3CGF systems; 96 h: SAg system). SRB was performed by staining cells with 0.1% SRB after fixation with 10% TCA and reading wells at 560 nm.Viability and proliferation of PBMC (T cells) was quantified by Alamar Blue reduction for the SAg and BT systems. For PBMC viability (referred to as PBMC Cytotoxicity within the assay endpoint names), cells were plated (75,000/well in a 96-well plate) and then chemical samples added for 1 h before addition of activators, SEB and TSST-1 (20 ng/mL final concentration each). Cells were incubated for 90 h. Then, Alamar Blue (20 uL/well) (Invitrogen, Cat DAL1100) was added for 6 h, and the plates were read with a fluorescence microplate reader at 546/580 nm (excitation/emission). For PBMC proliferation, cells were plated and activated as above but incubated for only 16 h prior to addition of Alamar Blue. Plates were read after 6 h.
Take `CCCCOCCOCCO`: the result was inactive.
In the case of `CC1(C)[C@H](C=C(Cl)Cl)[C@H]1C(=O)OCc1cccc(Oc2ccccc2)c1`, the outcome was inactive.
In the case of `COc1ccccc1NC(=O)CC(C)=O`, the result was inactive.
Regarding `CC1=CC(C)C(C=O)C(C)C1` (stereo not given) (tested in a mixture with another compound), the result was inactive.
On the same count and under the same terms, the value for `CC=CC(=O)C1=C(C)C=CCC1(C)C` was “inactive”.
Still for that read-out and setting: to `CC(C)(C)c1cccc(O)c1` belongs “inactive”; to `COC(=O)c1ccc(C(=O)OC)cc1`, “inactive”; to `CCOC(=O)C=Cc1ccccc1`, “inactive”.
Take `C=C(C)C(=O)OCCC(F)(F)C(F)(F)C(F)(F)C(F)(F)C(F)(F)C(F)(F)C(F)(F)C(F)(F)F`: the result was inactive.
Regarding `O=C(O)C(F)(F)C(F)(F)C(F)(F)C(F)(F)C(F)(F)C(F)(F)C(F)(F)C(F)F`, the outcome was inactive.
For `CC(C)Cc1ccc(C(C)C(=O)O)cc1` (stereo not given), the result was inactive.
Turning to `CCn1cc(C(=O)O)c(=O)c2ccc(C)nc21`, the result was inactive.
Turning to `CCCCCCCCCCCCS`, the result was inactive.
With `O=C(O)C(F)(F)OC(F)(F)C(F)(F)OC(F)(F)C(F)(F)C(F)(F)C(F)(F)F`, the AC50 is 32.2 µM (active) and 30 µM (active).
Regarding `O=S(=O)(O)C(F)(F)C(F)(F)OC(F)(F)C(F)(F)F`, the result was inactive.
As for `CCOC(=O)CCCCCCCCC(=O)OCC`, the result was inactive.
Take `C#C[C@]1(O)CC[C@H]2[C@@H]3CCc4cc(O)ccc4[C@H]3CC[C@@]21C`: the outcome was inactive.
For the compound `C=CC(=O)OCC(CO)(COC(=O)C=C)COC(=O)C=C`, the AC50 was 1.08 µM (active).
For `CC(=O)OC(C)(C)C1CC=C(C)CC1` (stereo not given), the outcome was inactive.
The same measure, in the same setting: the value for `CCCO[Si](OCCC)(OCCC)OCCC` was “inactive”; that for `CCCCCCCCCC(=O)OCC` was “inactive”.
As to `OCCN1CCOCC1`, the outcome was inactive.
Consider `O=C(c1ccc(OCCN2CCCCC2)cc1)c1c(-c2ccc(O)cc2)sc2cc(O)ccc12`, for which the AC50 was 21 µM (active).
In the case of `CC(C)(CO)CO`, the outcome was inactive.
`c1ccc2c(c1)-c1ccc3ccc4cccc5cc-2c1c3c45`: the result was inactive.
Still for that read-out and setting: to `CC(=O)c1ccc(C)cc1` belongs “inactive”.
On to `OCC(F)(OC(F)(F)C(F)(OC(F)(F)C(F)(F)C(F)(F)F)C(F)(F)F)C(F)(F)F` (stereo not given), for which the AC50 is 5.01 µM (active) and 4.55 µM (active).
Take `C[C@]12CC[C@@H]3c4ccc(O)cc4CC[C@H]3[C@@H]1CC[C@@H]2O`: the outcome was inactive.
Consider `c1ccc(OCCOc2ccccc2)cc1`, for which the result was inactive.
Take `O=C1OC2(c3ccc(O)cc3Oc3cc(O)ccc32)c2ccccc21`: the result was inactive.
Regarding `CCCCN(CCO)CCO`, the result was inactive.
Same read-out and setting: the value for `CC(C)CCCC(C)(C)O` was “inactive”.
`C=C(F)C(=O)OC(C(F)(F)F)C(F)(F)F`: the outcome was inactive.
As for `C=C1CC/C=C(\C)CC[C@@H]2[C@@H]1CC2(C)C`, the AC50 was 25.2 µM (active).
Regarding `CCCCCCCC1CCCC1=O` (stereo not given), the outcome was inactive.
For the compound `CC(=O)CCC=C(C)CCC=C(C)C`, the result was inactive.
The same measure, in the same setting: the value for `c1ccc(Sc2ccccc2)cc1` was “inactive”.
As for `CC(=O)OCC=C(C)CCC=C(C)CCC=C(C)C`, the outcome was inactive.
In the case of `Nc1ccc(N)c([N+](=O)[O-])c1`, the result was inactive.
Still for that read-out and setting: to `CCC(=O)OCC=Cc1ccccc1` belongs “inactive”.
